# Test results from PubChem BioAssay (NCATS).
# Values joined by “and” are separate entries in the source; they are usually repeats but may differ in a detail not shown here. Identical values can stand only once. Inconclusive results are not listed. Where a call stands in place of a potency, no number is given. Some structures have more than one record in an assay (separate samples or runs), and their calls can disagree. Active and inactive are the calls of the source. Calls follow the shape of the dose curve; as a rule, active = well fitted inhibition curve with a large enough effect; inconclusive = small, poorly fitted or top-dose-only effect; inactive = no such curve, though single readings can be large or run the other way.
# Test: NS1 protein of Zika virus - qHTS assay to identify small molecule inhibitors in human HEK 293 cells (AID 1347053); also: nearly all actives have a fitted effect of over 55% in size
# Settings: HEK293 ZIKV MR766 infection, NS1 TR-FRET, 24 h; series mostly up to 46.1 µM; activity change, negative = inhibition: at the top concentration
# Description: National Center for Advancing Translational Sciences [NCATS]
# Johns Hopkins University School of Medicine
# The non-structural 1 (NS1) protein of zika virus is known to associate with the viral replication complex. This cell-based TR-FRET ZIKV NS-1 assay measures the increased NS-1 protein in human HEK 293 cells after a 24-hour Zika virus infection by a TR-FRET assay readout. A decrease in the Time-resolved fluorescence energy transfer (TR-FRET) signal in this assay by small molecule treatment indicates an inhibitory effect of the small molecule on the expression of Zika virus NS1 correlating with Zika virus replication.
# HEK 293 cells were cultured in EMEM (ATCC, Cat. # 30-2003) medium with 10% fetal bovine serum (GE healthcare Life Sciences, Cat. # SH30071.03), and 1% Pen/Strep (Gibco, Cat. # 15140-122). Cells were seeded in the assay plate and incubated at 37 C with 5% CO2 for 20 hours. Compounds were added to cells and incubated for one hour before addition of ZIKV MR766 strain solution to cells (MOI = 0.5). After an incubation at 37 C for 24 hours, the reagent mixture of TR-FRET ZIKV NS1 assay using two anti-ZIKV NS1 antibodies was added to assay plates. The TR-FRET signals in assay plates were measured using an Envision plate reader (PerkinElmer). Data were normalized by using the cell-containing wells without ZIKV as a negative control (0% NS-1) and wells containing ZIKV infected cells as a positive control (100% NS-1 level).
# Potency is read from the fitted curve at half-maximal effect.
Compound,Potency,"activity change, negative = inhibition"
Cc1ccc(C)c(OCCCC(C)(C)C(=O)O)c1,inactive,–
O=C(O)c1cc(=O)c2c(OCC(O)COc3cccc4oc(C(=O)O)cc(=O)c34)cccc2o1,inactive,–
O=C(O)CCNC(=O)c1ccc(N=Nc2ccc(O)c(C(=O)O)c2)cc1,inactive,–
O=C(NCCO[N+](=O)[O-])c1cccnc1,inactive,–
CN(C)CCCC1(c2ccc(F)cc2)OCc2cc(C#N)ccc21 (stereo not given),inactive,–
CN(C)CCc1c[nH]c2ccc(Cn3cncn3)cc12,–,-15.2% (inactive)
CCOC(=O)C(C)Oc1cccc2c(=O)n(CC(=O)Nc3ccc4c(c3)OCCO4)ccc12 (stereo not given),inactive,–
CN(C)c1ccc(O)c2c1C[C@H]1C[C@H]3[C@H](N(C)C)C(=O)C(C(N)=O)=C(O)[C@@]3(O)C(=O)C1=C2O,inactive,–
Clc1ccc(C(Cn2ccnc2)OCc2ccsc2Cl)c(Cl)c1 (stereo not given),–,36% (inactive)
CCCOc1ccc2nc(NC(=O)OC)[nH]c2c1,46.9 nM (active),–
CC(C)C[C@H](NC(=O)[C@H](Cc1ccccc1)NC(=O)c1cnccn1)B(O)O,33.2 nM (active),–
NC(=NCc1ccccc1)NC(=O)c1nc(Cl)c(N)nc1N,inactive,–
COC(=O)N[C@H](C(=O)N[C@@H](Cc1ccccc1)[C@@H](O)CN(Cc1ccc(-c2ccccn2)cc1)NC(=O)[C@@H](NC(=O)OC)C(C)(C)C)C(C)(C)C,inactive,–
CC[C@]1(O)C[C@H]2CN(CCc3c([nH]c4ccccc34)[C@@](C(=O)OC)(c3cc4c(cc3OC)N(C=O)[C@H]3[C@@](O)(C(=O)OC)[C@H](OC(C)=O)[C@]5(CC)C=CCN6CC[C@]43[C@@H]65)C2)C1,1.18 µM (active) and inactive,–
O=C(CS(=O)Cc1ccco1)NCC=CCOc1cc(CN2CCCCC2)ccn1 (stereo not given),–,2% (inactive)
Cc1cccc(-c2[nH]ncc2-c2ccc3ncccc3n2)n1,inactive,–
CN(C)C(=O)COC(=O)Cc1ccc(OC(=O)c2ccc(N=C(N)N)cc2)cc1,inactive,–
Nc1nc(N)c(N=O)c(OCC2CCCCC2)n1,inactive,–
NNc1nncc2ccccc12,inactive,–
C[C@H](Cn1cnc2c(N)ncnc21)OCP(=O)(O)O,–,-8.06% (inactive)

Compound,Potency,"activity change, negative = inhibition"
Cc1cc(=O)c2c(O)c3c(O)cc(=O)c4c3c3c(cc(O)c1c23)C(C)(C)C=4O,–,2.19% (inactive)
CCC[C@@H]1C[C@@H](C(=O)N[C@@H]([C@H]2O[C@H](SC)[C@H](O)[C@@H](O)[C@H]2O)[C@@H](C)O)N(C)C1,inactive,–
COc1c(O)cc2c(c1O)[C@@H]1O[C@H](CO)[C@@H](O)[C@H](O)[C@H]1OC2=O,–,3.5% (inactive)
CC(C)c1ccc2oc3nc(N)c(C(=O)O)cc3c(=O)c2c1,inactive,–
Cc1nccn1CC1CCc2c(c3ccccc3n2C)C1=O (stereo not given),inactive,–
CCN(CC)C(=S)SSC(=S)N(CC)CC,8330 nM (active),–
Cc1cc(C2CCCCC2)n(O)c(=O)c1,inactive and 6.62 µM (active),–
C[C@]12CCC(=O)C=C1CC[C@@H]1[C@H]2[C@@H](O)C[C@@]2(C)[C@H]1CC[C@]2(O)C(=O)CO,–,3.64% (inactive)
CN(c1nccc(=O)[nH]1)C1CCN(c2nc3ccccc3n2Cc2ccc(F)cc2)CC1,inactive,–
O=C(NC(Cc1cc(=O)[nH]c2ccccc12)C(=O)O)c1ccc(Cl)cc1 (stereo not given),inactive,–
Nc1nc(OCc2ccccc2)c2[nH]cnc2n1,–,4.62% (inactive)
Cc1ccc(C(=O)c2cc(O)c(O)c([N+](=O)[O-])c2)cc1,inactive,–
C[C@@H](N)C1CCC(C(=O)Nc2ccncc2)CC1 (stereo not given in full),inactive,–
Cn1c(NCCN(CCO)CCCc2ccc([N+](=O)[O-])cc2)cc(=O)n(C)c1=O,–,-13.6% (inactive)
CC(C)c1nc(CN(C)C(=O)N[C@H](C(=O)N[C@@H](Cc2ccccc2)C[C@H](O)[C@H](Cc2ccccc2)NC(=O)OCc2cncs2)C(C)C)cs1,–,-3.9% (inactive)
Nc1ccn([C@@H]2O[C@H](CO)[C@@H](O)C2O)c(=O)n1 (stereo not given in full),–,0.973% (inactive)
CCCS(=O)c1ccc2nc(NC(=O)OC)[nH]c2c1 (stereo not given),–,15.3% (inactive)
OC(CN1CCN(c2cccc(Cl)c2)CC1)C(c1ccccc1)c1ccccc1 (stereo not given),–,3.35% (inactive)
CS(=O)(=O)OCCCCOS(C)(=O)=O,inactive,–
CNC[C@@H](O)[C@@H](O)[C@H](O)[C@H](O)CO,–,4.6% (inactive)
